Screening data from PubChem.
Tgondii IFNg = T. gondii growth inhibition with IFN-gamma, primary screen, cell-based | hit rate 3.8% among 69,000 | Toxoplasma gondii growth in IFN-gamma-treated host cells; active compounds read low | AID 1259416, 2018 | activity change, negative = inhibition, % (test concentration not listed); in the data active means activity change below about -70%, passing the limit was not always enough;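 further: host cells are HeLa cells infected with Toxoplasma gondii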
Numbers without * were called inactive; i = inactive; ! = repeats disagree. The entries come from a sample that favours hits as a whole.

SMILES	Tgondii IFNg
CCc1nn(C)c(Cl)c1CN(C)Cc1cnn(-c2ccccc2)c1	8
Cc1cc(C(=O)NCC2COc3ccccc3O2)nn1C (centres undefined)	42
Cn1ccnc1CNC1CC2(CCN(S(C)(=O)=O)CC2)c2ccccc21 (centres undefined)	15
COC(=O)c1c(NC(=O)C(C)C)sc2c1C(C(=O)OC)CC2 (centres undefined)	-94*
CC(=O)c1ccc2c(c1)[C@@H]1C=CC[C@@H]1[C@H](c1cc3c(cc1Br)OCO3)N2	-75*
CS(=O)(=O)N[C@@H]1CCN(C(=O)C2CC2)[C@H]1Cc1cccnc1	3
CCc1ccc(S(=O)(=O)N2CCC3(CC2)NCCN=C3NC2CCCCCC2)cc1	-52
C=CC(=O)Nc1cccc(Nc2nc(Nc3ccc(N4CCN(C(C)=O)CC4)cc3OC)ncc2C(F)(F)F)c1	2
COc1cc2ncnc(Nc3ccc(O)c(Br)c3)c2cc1OC	-74*
O=C(O/N=C1/C(=O)c2ccccc2-c2ccccc21)c1ccccc1	-103*
O=C(c1ccco1)N1C[C@H](OCc2cccnc2)[C@@H]2OCCC[C@@H]21	38
Cc1cc(Nc2ccc(Br)cc2)nc(-c2ccccc2O)n1	-85*
Cc1n[nH]c(C)c1Cc1nc(CC2CCN(C)CC2)no1	-4
Cc1ccc2[nH]c3c(=O)n(CCCN4CCN(C)CC4)cnc3c2c1	-4
Cn1cc(C(=O)N2C[C@H]3CN(Cc4cccc(F)c4)C(=O)[C@@H]3C2)cn1	-11
CCc1ccccc1NC(=O)N1CCC2(CC1)NC(=O)c1ccc(Cl)cc1N2CC	2
COCCN1C(=O)CCc2cc(NS(=O)(=O)c3ccc(C)c(F)c3)ccc21	-6
COC(=O)[C@H]1C[C@@H](O)CCN1CC1CCOCC1	3
CC(C)c1cc(C(=O)O)nn1C1CCS(=O)(=O)C1 (centres undefined)	13
CCOc1ccc(NC(=O)Cn2c(C)cc(C)nc2=O)cc1	19
CCOCC1CN(C(=O)c2ccc[nH]2)Cc2ccnn2C1 (centres undefined)	3
COCC1CCC2(CCN(C(=O)CCc3ccccc3)CC2)N1C (centres undefined)	-7
Cc1ccc(NC(=O)N2CCC(c3nc(C(=O)N4CCCC4)c(C)o3)CC2)cc1F	-55
COc1ccc(-c2nc3c(s2)CN(C(=O)Nc2cccc(SC)c2)CC3)cc1	-116*
Cc1ccc(OC2(C(=O)NCc3cccc(C)c3C)CCNCC2)cc1	-47
SMILES	Tgondii IFNg
CN1CC(=O)N2C[C@H](NC(=O)c3cccc(-c4ncc[nH]4)c3)C[C@H]2C1=O	1
Cc1ncsc1CCNC(=O)C1CC2(CCNCC2)CN1 (centres undefined)	12
Cc1cccc(CN2C[C@H]3[C@H](C(=O)N(C)C)CCS(=O)(=O)[C@H]3C2)c1	-47
O=C(Cn1c(=O)ccc2cc(S(=O)(=O)N3CCCC3)ccc21)Nc1ccc(F)cc1	-42
OCC1OC(n2cnc3c(NC4CCCC4)ncnc32)C(O)C1O (centres undefined)	9
CCOC(=O)c1sc2sc(C(=O)OCC)c(-c3ccco3)c2c1N	-35
CS(=O)(=O)c1ccc(-c2nc(-c3ccc(F)cc3)c(-c3ccncc3)[nH]2)cc1	11
CCOc1cccc(CC(=O)N2CCc3c([nH]c4ccccc34)C2c2ccc(Cl)cc2)c1OCC (centres undefined)	-29
CC(C)N1CCCC(Cc2cc(Cl)ncn2)CC1 (centres undefined)	-58
O=C1CCc2cc(NS(=O)(=O)c3ccc(C(F)(F)F)cc3)ccc2N1	-37
Cn1cc(-c2cc(C(=O)N3CCC(c4ncc(Cl)cc4S(C)(=O)=O)CC3)on2)cn1	8
O=C(CCCc1ccccc1)NCCc1csc(-c2ccc(C(F)(F)F)cc2)n1	10
COCCn1c(COc2ccc(Cl)cc2)nc2ccccc21	71
Cc1noc(C)c1S(=O)(=O)N1CCCC2(CC1)CN(C)C(=O)O2 (centres undefined)	-10
CCN(CC)CCN1CC[C@@H]2OCC[C@@]2(C(=O)N2CCOCC2)C1	-41
COCCNC(=O)C1CN(Cc2cnn(C)c2)Cc2ccnn2C1 (centres undefined)	43
COC1COC2(CCN(C(=O)c3nn(C)c4ccccc34)C2)C1 (centres undefined)	14
C[C@H](CO)N1C[C@H](C)[C@H](CN(C)S(=O)(=O)c2ccccc2)OCCCC[C@H](C)Oc2ccc(NC(=O)Nc3ccc4c(c3)OCO4)cc2C1=O	108
CCOC(=O)c1nc(Nc2ccc(OC)c(OC)c2)c2ccccc2n1	18
CCC(CC)C(=O)N1CCCc2c(cnn2-c2ccc(OC)cc2)C1	-97*
CCc1c(C)sc2c1CCN(Cc1nc(-c3ccc(C(C)C)cc3)oc1C)C2c1ccccc1 (centres undefined)	-20
CCOC(=O)c1nc(NCc2ccc(C)cc2)c2ccccc2n1	7
Cc1cnc(-c2nc(C3CCN(C(=O)c4cccc(F)c4)CC3)no2)cn1	-42
CC(C)=CCc1c(O)cc2oc(C)cc(=O)c2c1O	2
COCCN1C(=O)CC[C@H]2[C@H]1CCN2C(=O)c1ccccn1	10
SMILES	Tgondii IFNg
CC(=O)Cn1c(=O)c2c(nc3n(C(C)C)c(C)c(C)n23)n(C)c1=O	-33
Cn1c(=O)n(C)c2cc(Cn3cnc(-c4ccccc4)c3C3CC3)ccc21	-59
CC(C)c1ccc(S(=O)(=O)N2CCCn3nnc(Cn4cccn4)c3C2)cc1	83
CCN(CC)C(=O)c1cc(=O)n(CC(=O)Nc2ccc(C)cc2Cl)c2ccccc12	3
O=C(NCCCNC(=O)c1ccco1)c1cnccn1	7
COc1ccc(CNC(=O)c2nc(Nc3ccc(C)cc3)c3ccccc3n2)cc1	-29
CNCC(O)COc1ccc(OC)cc1 (centres undefined)	44
CC1(C)CC[C@]2(C(=O)O)CC[C@]3(C)C(=CCC4[C@@]5(C)CC[C@H](O)[C@@](C)(CO)C5CC[C@]43C)C2C1 (some centres undefined)	7
COc1ccc(-c2nc(Cn3ccn4nc(-c5ccc(OC)c(OC)c5)cc4c3=O)c(C)o2)cc1	-35
Cn1cc(N2C[C@@H]3CN(Cc4ccoc4)C[C@H]3C2=O)cn1	14
C=CCN1CC2(CCN(Cc3cccnc3OC)CC2)OCC1=O	-1
Cc1ccccc1N=c1scc(C)n1-c1ccccc1C	-9
Cc1cc(C(=O)Nc2ccc3c(c2)C(=O)N(C)[C@H]2CC[C@@H](CC(=O)NCc4ccc(-c5ccccc5)cc4)O[C@H]2CO3)no1	-79*
O=C(O)CCCN1CCC(O[C@@H](c2ccc(Cl)cc2)c2ccccn2)CC1	34
C[C@@H]1CN([C@@H](C)CO)C(=O)c2cc(NS(=O)(=O)c3ccc(Cl)cc3)ccc2O[C@@H](C)CCCCO[C@@H]1CN(C)Cc1ccncc1	-113*
Cc1cc(S(=O)(=O)Nc2ccc3c(c2)CCC(=O)N3CC(C)C)ccc1F	-97*
CCC1(CC)NC(=O)N(CC(=O)Nc2nnc(-c3cccc(C)c3)s2)C1=O	12
